This note sets out measurements from PubChem BioAssay (NCI).

About 83,000 compounds went through this panel and 20% of them were active in at least one assay; those are over-represented in the sample as a whole.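 Cells were grown in 96-well plates and exposed to the test compound at a single concentration for 48 hours; results are reported as percent growth, with values below 10 considered active.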 A number with no mark means an inactive call. Activity calls are given as the source filed them.

Among the test systems are SR leukemia; RPMI-8226 leukemia; OVCAR-5 ovarian; OVCAR-4 ovarian; SK-OV-3 ovarian; IGROV1 ovarian; OVCAR-3 ovarian; HS 578T breast; NCI/ADR-RES ovarian; T-47D breast; BT-549 breast; MDA-MB-435 melanoma; SW-620 colon; MCF7 breast; HCT-116 colon; HCC-2998 colon; KM12 colon; OVCAR-8 ovarian.
Common to all, as to assay: NCI-60 one-dose screen, 48 h (100 = growth as untreated, 0 = no growth, -100 = all killed)

With `CC[C@](O)(C(=O)O)c1cc2n(c(=O)c1CO)Cc1cc3ccccc3nc1-2`, the growth was -20.3% (active) in the experiment with SR leukemia (10 µM unless noted); -36% (active) with RPMI-8226 leukemia (10 µM unless noted); 9.24% (active) in the experiment on OVCAR-5 ovarian (10 µM unless noted); -19.4% (active) in the experiment with OVCAR-4 ovarian (10 µM unless noted); 12.4% in the experiment on SK-OV-3 ovarian (10 µM unless noted); -48.1% (active) with IGROV1 ovarian (10 µM unless noted). For the same compound, the growth was -42.3% (active) in the experiment with OVCAR-3 ovarian (10 µM unless noted); 29.4% in the experiment with HS 578T breast (10 µM unless noted); 2.02% (active) with NCI/ADR-RES ovarian (10 µM unless noted); -6.44% (active) in the experiment on T-47D breast (10 µM unless noted); -34.5% (active) in the experiment on BT-549 breast (10 µM unless noted); -81% (active) in the experiment with MDA-MB-435 melanoma (10 µM unless noted). The growth is -30% (active) with SW-620 colon (10 µM unless noted); 1.99% (active) in the experiment with MCF7 breast (10 µM); -26.6% (active) with HCT-116 colon (10 µM unless noted); -61.6% (active) in the experiment with HCC-2998 colon (10 µM unless noted); -29.9% (active) with KM12 colon (10 µM unless noted).
`COC1CC(CC2CCC(C)C(C(C)C(=O)O)O2)OC2(OC(C)(C3CCC(C)(C4OC(C5OC(O)(CO)C(C)CC5C)CC4C)O3)CC2C)C1C` (stereo not drawn): the growth with SR leukemia (10 µM unless noted) was -28.8% (active); in the experiment on RPMI-8226 leukemia (10 µM unless noted), -45% (active); with OVCAR-5 ovarian (10 µM unless noted) it was 14%; in the experiment with SK-OV-3 ovarian (10 µM unless noted), 44%; with OVCAR-3 ovarian (10 µM unless noted) it was 9.34% (active); in the experiment with HS 578T breast (10 µM unless noted), 14.3%. Further, the growth with NCI/ADR-RES ovarian (10 µM unless noted) was 36.7%; with T-47D breast (10 µM unless noted), 15.9%; in the experiment on BT-549 breast (10 µM unless noted), -52.6% (active); in the experiment on MDA-MB-435 melanoma (10 µM unless noted) it was -91.7% (active); in the experiment with SW-620 colon (10 µM unless noted), 6.56% (active); in the experiment with MCF7 breast (10 µM), 8.04% (active). Also, the values for the growth in the experiment with HCT-116 colon (10 µM unless noted), in the experiment with HCC-2998 colon (10 µM unless noted) and with KM12 colon (10 µM unless noted) were 3.98% (active), -10% (active) and -33.4% (active), respectively.
Turning to `Cc1ccc(C(=O)OC(C(=O)O)C(OC(=O)c2ccc(C)cc2)C(=O)O)cc1` (stereo not drawn) (tested in a mixture with another compound), the growth with RPMI-8226 leukemia (10 µM unless noted) was -3.01% (active); in the experiment with OVCAR-8 ovarian (10 µM), 61.4%; in the experiment with OVCAR-5 ovarian (10 µM unless noted) it was 67%; in the experiment on OVCAR-4 ovarian (10 µM unless noted), 58.9%; in the experiment with SK-OV-3 ovarian (10 µM unless noted), 69.7%; in the experiment with IGROV1 ovarian (10 µM unless noted), 63%. Also, the growth with OVCAR-3 ovarian (10 µM unless noted) was 44.5%; with HS 578T breast (10 µM unless noted) it was 40%; in the experiment with NCI/ADR-RES ovarian (10 µM unless noted), 56.3%; in the experiment with BT-549 breast (10 µM unless noted), 17.5%; with MDA-MB-435 melanoma (10 µM unless noted) it was 51.3%; in the experiment on SW-620 colon (10 µM unless noted) it was 53.4%. In addition, the growth is 14.3% in the experiment with MCF7 breast (10 µM), 22.1% in the experiment with HCT-116 colon (10 µM unless noted), 73% with HCC-2998 colon (10 µM unless noted) and 58.9% in the experiment on KM12 colon (10 µM unless noted).
Take `Cc1cc(N=Nc2ccccc2C)ccc1N`: the growth with RPMI-8226 leukemia (10 µM unless noted) is 17.5%; with OVCAR-8 ovarian (10 µM) it was 82.1%; with OVCAR-5 ovarian (10 µM unless noted), 84.7%; with OVCAR-4 ovarian (10 µM unless noted), 69.2%; in the experiment with SK-OV-3 ovarian (10 µM unless noted), 99.1%; with IGROV1 ovarian (10 µM unless noted), 77.1%. Further, the growth is 73.2% in the experiment on OVCAR-3 ovarian (10 µM unless noted); 79.4% in the experiment with NCI/ADR-RES ovarian (10 µM unless noted); 59% with T-47D breast (10 µM unless noted); 69.7% with BT-549 breast (10 µM unless noted); 82.9% in the experiment with MDA-MB-435 melanoma (10 µM unless noted); 84.7% in the experiment on SW-620 colon (10 µM unless noted). Further, the growth is 58.7% in the experiment on MCF7 breast (10 µM), 78.1% with HCT-116 colon (10 µM unless noted) and 78.2% with KM12 colon (10 µM unless noted).
With `S=C(SSC(=S)N1CCCCC1)N1CCCCC1`, the growth in the experiment with SR leukemia (10 µM) was 86.2%; in the experiment on SR leukemia (100 µM), -8.68% (active); with RPMI-8226 leukemia (10 µM), 105%; in the experiment on RPMI-8226 leukemia (100 µM), -44.7% (active); with OVCAR-8 ovarian (10 µM) it was 92.4%; in the experiment with OVCAR-8 ovarian (100 µM) it was -43.4% (active). The growth with OVCAR-5 ovarian (10 µM) is 114%; with OVCAR-5 ovarian (100 µM), -85.8% (active); with OVCAR-4 ovarian (10 µM), 85.2%; in the experiment with OVCAR-4 ovarian (100 µM), -51.1% (active); in the experiment with SK-OV-3 ovarian (10 µM), 110%; in the experiment on SK-OV-3 ovarian (100 µM) it was 45.7%. The growth in the experiment with IGROV1 ovarian (10 µM) is 99.5%; in the experiment on IGROV1 ovarian (100 µM), 50.2%; with OVCAR-3 ovarian (10 µM), 105%; in the experiment with OVCAR-3 ovarian (100 µM) it was -68.7% (active); in the experiment with HS 578T breast (10 µM), 111%; in the experiment on HS 578T breast (100 µM), 59.7%. The growth is 97.7% in the experiment with NCI/ADR-RES ovarian (10 µM); 2.3% (active) in the experiment on NCI/ADR-RES ovarian (100 µM); 100% with T-47D breast (10 µM); -28.4% (active) in the experiment on T-47D breast (100 µM); 92% with BT-549 breast (10 µM); -1.94% (active) in the experiment on BT-549 breast (100 µM). Also, the growth in the experiment with MDA-MB-435 melanoma (10 µM) is 99.3%; with MDA-MB-435 melanoma (100 µM), -30.9% (active); in the experiment on SW-620 colon (10 µM), 95.3%; with SW-620 colon (100 µM), -55.7% (active); with MCF7 breast (10 µM) it was 80.1%; in the experiment with MCF7 breast (100 µM) it was -46.8% (active). Also, the growth with HCT-116 colon (10 µM) is 85.3%; in the experiment on HCT-116 colon (100 µM) it was -76.4% (active); in the experiment with HCC-2998 colon (10 µM), 109%; in the experiment with HCC-2998 colon (100 µM), 22.3%; with KM12 colon (10 µM) it was 102%; in the experiment on KM12 colon (100 µM), -18.5% (active).
Regarding `COc1ccc(OC)c(/C=C/[N+](=O)[O-])c1`, the growth in the experiment on SR leukemia (10 µM unless noted) was -13% (active); in the experiment on RPMI-8226 leukemia (10 µM unless noted), -28.9% (active); with OVCAR-8 ovarian (10 µM), 11.8%; in the experiment with OVCAR-5 ovarian (10 µM unless noted) it was 20.2%; in the experiment with SK-OV-3 ovarian (10 µM unless noted), 64.7%; with IGROV1 ovarian (10 µM unless noted) it was -4.14% (active). Moreover, the growth in the experiment with OVCAR-3 ovarian (10 µM unless noted) is -59% (active); in the experiment with HS 578T breast (10 µM unless noted), 4.59% (active); in the experiment on NCI/ADR-RES ovarian (10 µM unless noted), 17.7%; in the experiment on T-47D breast (10 µM unless noted), 16.6%; in the experiment with BT-549 breast (10 µM unless noted), -45.5% (active); in the experiment with MDA-MB-435 melanoma (10 µM unless noted), 7.04% (active). Besides, the growth with SW-620 colon (10 µM unless noted) is -38.7% (active); in the experiment with MCF7 breast (10 µM), -1.64% (active); with HCT-116 colon (10 µM unless noted), -81.5% (active); in the experiment on HCC-2998 colon (10 µM unless noted), -82.4% (active); in the experiment on KM12 colon (10 µM unless noted), 11.7%.
On to `Oc1cc[c]([Hg][Cl])cc1`, for which the growth in the experiment with SR leukemia (10 µM unless noted) is 38.2%; in the experiment on RPMI-8226 leukemia (10 µM unless noted), 91.2%; in the experiment with OVCAR-8 ovarian (10 µM), 105%; in the experiment with OVCAR-5 ovarian (10 µM unless noted), 116%; in the experiment on OVCAR-4 ovarian (10 µM unless noted), 100%; in the experiment on SK-OV-3 ovarian (10 µM unless noted) it was 135%. Further, the growth is 87.8% in the experiment on IGROV1 ovarian (10 µM unless noted); 91% in the experiment on OVCAR-3 ovarian (10 µM unless noted); 85.5% in the experiment on HS 578T breast (10 µM unless noted); 107% with NCI/ADR-RES ovarian (10 µM unless noted); 128% in the experiment with BT-549 breast (10 µM unless noted); 96% in the experiment on MDA-MB-435 melanoma (10 µM unless noted). The growth is 105% with SW-620 colon (10 µM unless noted); 50.5% in the experiment on MCF7 breast (10 µM); 91% with HCT-116 colon (10 µM unless noted); 114% with HCC-2998 colon (10 µM unless noted); 97.4% in the experiment on KM12 colon (10 µM unless noted).
